Each structure is given as a SMILES string. The source made the active and inactive calls.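 Rule for the calls: active = cell survival after UV exposure 2 SD above solvent-only control wells at 10 µM, confirmed on one or two repeats; inactive = the rest.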

This assay can be described thus: protection of CHO cells from pyrene-fatty acid UV killing, primary screen, phospholipid biosynthesis inhibitor project, ZR-82 cells, Analyticon library, screen 2 (AID 1347383).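 Note: survival reflects blocked phospholipid synthesis cutting uptake of the phototoxic fatty acid; compound and fatty acid exposure 3 h then viability read next day.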 The following applies: ZR-82 CHO cells, CellTiter Blue, at 10 µM, peroxisome-deficient CHO-K1 variant, with DGAT-1, DGAT-2 and ACAT inhibitors.
For the compound `Cc1c(O)cc(O)c2c1OC(c1ccccc1)CC2=O` (stereo not given), the result was inactive. Consider `COc1c(OC)c2occc2c2oc(=O)ccc12`, for which the result was inactive. As for `O=C(OCc1ccccc1)c1ccccc1`, the result was inactive. Next, `COc1c(O)cc2c3c1COc1cc(O)cc(c1-3)CC2`: “inactive”; `C=C1CCC2OC(=O)C(C)=C2C2C1C13OC1(CC(C)C3=O)C1OC21C` (stereo not given): “inactive”; `CC/C=C\CC1C(=O)C=CC1(CCCCC1CCC(=O)O1)OC(C)=O` (stereo not given): “inactive”. With `O=C1c2ccc(O)cc2C(=O)c2ccc(O)cc21`, the call was inactive. Turning to `O=C1c2cccc(O)c2C(=O)c2c(O)cccc21`, the compound was classed as inactive.

On to `COc1cc(OC)c2c(c1Cl)O[C@]1(C2=O)C(O)=CC(=O)C[C@H]1C`, for which the compound was called inactive. `CS/C=C/C(=O)O[C@@H]1CCC2=CC(=O)C(=C(C)C)C[C@]2(C)[C@H]1C`: the compound was classed as inactive.

Turning to `CCCCC[C@H](O)[C@H]1C(=O)OC[C@H]1CO`, the call was inactive.

Regarding `CC1(C)CC2C3OC(O)C4(O)OC(C)(CC34)C2C1` (stereo not given), the compound was called inactive. Consider `C=C1CCc2occ(C)c2[C@H]2[C@H]1[C@@]13O[C@@]1(C[C@@H](C)[C@H]3OC(C)=O)[C@H]1O[C@@]21C`, for which the outcome was inactive. With `CC1CCC2(C)C(CC(O)C(O)C23CO3)C1(C)CCC1=CC(O)OC1=O` (stereo not given), the result was inactive. As to `CC1(C)CC(O)CC2(C)OC(=O)C=C12` (stereo not given), the compound was classed as inactive.

Take `COc1ccc2c(c1OC)C(=O)N1CCc3cc4c(cc3C(=O)C21O)OCO4` (stereo not given): the result was inactive. The same measure for `C/C=C(/C)C(=O)OC1C2OC2C2(CO2)C2C3OC(=O)C(C)C3CCC12C` (stereo not given): “inactive”; for `O=C1CC(c2ccc(O)cc2)Oc2ccccc21` (stereo not given): “inactive”. For the compound `C/C(=C\C(=O)C[C@]12C(=O)O[C@]3(C)CC[C@H]1C[C@H]23)C(N)=O`, the result was inactive. For `C/C=C/CCC1Cc2cc(O)c(CCCC)c(O)c2C(=O)O1` (stereo not given), the compound was called inactive. Next, `COc1ccc(C)c2c(O)c(CC=C(C)C)c(=O)oc12`: “inactive”; `C=C1CC[C@@H](C)[C@](C)(CCc2ccoc2)C/C=C\C=C/1C(=O)O`: “inactive”.

As for `COC1OC(OC)C(O)(CC/C=C(\C)CC/C=C(\C)C(=O)O)C1O` (stereo not given), the compound was classed as inactive. Next, `Cc1c(O)cc2c(c1O)C(=O)c1ccccc1C2=O`: “inactive”; `OCCc1ccc(O)cc1`: “inactive”; `COc1c(OC)c(OC)c2c(c1OC)c(=O)c1ccccc1n2C`: “inactive”. For `COc1c(C(=O)CC(=O)c2ccccc2)ccc2occc12`, the compound was called inactive. On to `CC(=O)O[C@@H]1CC[C@@]2(C)C(CC[C@]3(C)C2C(=O)C=C2[C@@H]4[C@@H](C)[C@H](C)CC[C@]4(C)CC[C@]23C)[C@@]1(C)C(=O)O` (stereo not given in full), for which the compound was called inactive.

For `C=C1NC(=O)C2CCCN2C1=O` (stereo not given), the compound was classed as inactive. Regarding `COc1cc(CCc2ccc(OCC(O)C(C)(C)O)cc2)cc2c1OCO2` (stereo not given), the compound was called inactive. As for `O=c1c(O)c(-c2cc(O)c(O)c(O)c2)oc2cc(O)cc(O)c12`, the outcome was inactive.

With `COc1ccc(CC2C(=O)OCC2Cc2cc(OC)c3c(c2)OCO3)cc1OC` (stereo not given), the compound was classed as inactive. Next, `COc1ccc(C(O)C(C)OC2OC(CO)C(O)C(O)C2O)cc1` (stereo not given): “inactive”; `CCCCCCCC(=O)C(C)NC(=O)CCC(=O)O` (stereo not given): “inactive”. With `CC(O)C(O)/C=C/c1cccc(=O)o1` (stereo not given), the compound was called inactive. With `CC[C@H](C)/C=C(C)/C=C/C1=CC2=CC(=O)[C@]3(C)OC(=O)[C@@H](C(C)=O)[C@@H]3C2=CO1`, the compound was called inactive. Take `C=C1CCC2[C@@](C)(CO)CCC[C@]2(C)[C@H]1CC/C(C)=C/CO` (stereo not given in full): the outcome was inactive.

On to `C[C@@H]1O[C@@H](Oc2c(-c3ccc(O)cc3)oc3cc(O)cc(O)c3c2=O)[C@H](O)[C@H](O)[C@H]1O`, for which the compound was classed as inactive.

With `CCC(O)/C=C1\OC(=O)C2=C1CCC=C2` (stereo not given), the compound was called inactive. Next, `COC12CC3C(C(C)C1=CC(=O)O2)C(O)C(OC(=O)/C=C/c1ccccc1)C1(O)C(C)(C)CCCC31C` (stereo not given): “inactive”.

The record behind these values is PubChem BioAssay AID1347383 (Zoeller Lab, School of Medicine, Boston University, 2020).
